Screen size: about 63,000 compounds; about 1,100 (1.7%) were called active. The entries come from a sample that favours actives as a whole. Measured potencies and affinities stand elsewhere. Unmarked numbers belong to inactive results.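 The calls were made as follows: active = compounds whose percent cytotoxicity in the single-dose primary screen, scaled between solvent and toxic-drug controls, exceeds 50; inactive = the rest.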
Assay: viability loss of HPDE-C7K cells – cell-based, fluorescence, HTS, primary screen (AID 431);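 also: 0% = DMSO solvent wells and 100% = doxorubicin-treated wells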
Conditions: HPDE-C7K KRASV12 cells, Alamar Blue viability, 48 h; at 10 µM; hits give high values
`O=C(CSc1ncc(-c2ccccc2)nn1)NCc1ccco1` showed a cytotoxicity of -13.8%.
`CCSC(SCC)[C@H](O)[C@@H](O)[C@H](O)[C@H](O)CO` showed a cytotoxicity of -20.9%.
With `O=S(=O)(Nc1ccc2c(c1)OCCO2)c1ccc2oc3ccccc3c2c1` the cytotoxicity was 73% (active).
`O=C(NCc1ccccn1)Nc1ccc(Cl)c(Cl)c1` showed a cytotoxicity of 1.8%.
`O=C(Nc1cc(C(=O)N2CCOCC2)ccc1N1CCCC1)c1cccs1` showed a cytotoxicity of -2.1%.
Compound `COc1ccc(C(=O)C(c2ccccc2)N2CCOCC2)cc1` (configuration not stated) has a cytotoxicity of -2.4%.
For `Cc1ccc(SCc2nc(-c3ccccc3)no2)cc1`, the cytotoxicity was -10.8%.
In the case of `CCOc1ccc2nc(NC(=O)CN3CCC(n4nnc5cc(F)ccc54)CC3)sc2c1`, the cytotoxicity was 66.6% (active).
With `O=C(Nc1ccc2oc(-c3cccnc3)nc2c1)c1cccnc1` the cytotoxicity was 3.2%.
`Cc1ccc(S(=O)(=O)N(C)Cc2nc(-c3ccncc3)no2)cc1` showed a cytotoxicity of -0.7%.
`CC(C)c1ccc(S(=O)(=O)N2CCN(CC(=O)Nc3ccc4c(c3)OCO4)CC2)cc1` gave a cytotoxicity of 2.2%.
Work on `CC(C)CNC(=O)c1c(N)n(/N=C/c2ccccn2)c2nc3ccccc3nc12` yielded a cytotoxicity of 1.7%.
`C/C=C/COC(=O)c1[nH]c2c(c1C)C(=O)CC(c1ccc(N(C)C)cc1)C2` (configuration not stated) gave a cytotoxicity of 10.6%.
Work on `O=C1CC(C(=O)Nc2ccccc2C(=O)O)C(c2ccccc2)O1` (configuration not stated) yielded a cytotoxicity of -6.7%.
Work on `O=S(=O)(NC1CCCC1)c1ccccc1Cl` yielded a cytotoxicity of -5.7%.
`COc1ccc(-c2onc3ccc(Cl)cc23)cc1OC` gave a cytotoxicity of 4.4%.
`CNc1sc(C(=O)c2cccs2)c(N)c1-c1nc2ccccc2s1` showed a cytotoxicity of 33.2%.
With `O=C(c1ccncc1)c1ccc(Br)cc1` the cytotoxicity was 1.4%.
In the case of `CC[C@@H](C)[C@H](NC(=O)C1CCN(C(=O)[C@@H](NS(=O)(=O)c2ccc(C)cc2)C(C)C)CC1)C(=O)O`, the cytotoxicity was -19.2%.
In the case of `O=C(Cc1cccs1)NCc1ccc2c(c1)OCO2`, the cytotoxicity was -5.9%.
`CCc1sc(C(=O)NC)cc1Br` showed a cytotoxicity of -2.9%.
Compound `CC(C)(C)NC(=O)Nc1ccccc1C(N)=O` has a cytotoxicity of -1.1%.
For `Cc1ccc(Cl)cc1NC(=O)c1ocnc1C`, the cytotoxicity was 0.3%.
With `CCCCCCCC(=O)OCC(=O)[C@@]1(O)CC[C@H]2[C@@H]3CCC4=CC(=O)CC[C@]4(C)[C@H]3[C@@H](O)C[C@@]21C` the cytotoxicity was -2.2%.
For `CC[C@H](C)C(=O)O[C@H]1C[C@@H](C)C=C2C=C[C@H](C)[C@H](CC[C@@H]3C[C@@H](O)CC(=O)O3)[C@H]21`, the cytotoxicity was 55.1% (active).
Compound `CC(=O)c1c(C)[nH]c(C(=O)N2CCc3ccccc32)c1C` has a cytotoxicity of 10.3%.
Compound `O=C(NCCc1ccc(Cl)cc1)C1CCN(S(=O)(=O)N2CCCC2)CC1` has a cytotoxicity of -2.3%.
